Reference: PubChem BioAssay AID1236 (Emory University Molecular Libraries Screening Center, 2008)
Hit rate of the full screen: of about 220,000 compounds, about 800 (0.36%) were called active.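 The calls were made as follows: active = inhibition above about 50% (limit read from the data); inactive = the rest.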 Shown is part of a subset that was picked to be rich in actives.

tested on: calpain II (m-calpain), Sus scrofa; experiment: m-calpain protease activity blockers – biochemical, fluorogenic peptide substrate, 1536-well, primary screen (AID 1236); conditions: purified calpain II, 30 min, at 16 µM, stronger effect = higher value

inhibition, inactive:
COc1ccc(OCC(=O)NNC(=O)c2ccc(-c3ccccc3)cc2)cc1 -4.48%
Cc1sc2nc(COC(=O)C(NC(=O)c3ccc(Cl)cc3Cl)C(C)C)[nH]c(=O)c2c1C (stereo not given) -7.99%
O=C(Nc1nnc(C2CC2)s1)c1ccccn1 -3.35%
O=C(Nc1ccccc1C(F)(F)F)N1CCCC1c1cccnc1 (stereo not given) 3.9%
CN(C(=O)CCn1c(=S)oc2ccccc21)C1CCCCC1 6.83%
CCCOc1ccc(NC(=O)C2OC3OC(C)(C)OC3C3OC(C)(C)OC23)cc1 (stereo not given) -15.2%
O=C(Oc1cccc(NC2=NS(=O)(=O)c3ccccc32)c1)c1ccncc1 -20.9%
CCOC(=O)c1ccc2c(c1)nc(C)n2CC 14.2%
O=C(CN1C2=NCCN2c2ccccc21)c1cccs1 -7.58%
CCc1ccc(OCC(=O)OCC(=O)c2c(N)n(C)c(=O)n(C)c2=O)cc1 4.26%
CCNC(=O)N1c2ccccc2Sc2ccccc21 -4.08%
COc1cc(C(=O)NCc2ccc(-n3cccc3)cc2)cc(OC)c1OC 8.77%
O=C(NC(=S)Nc1ccc(NC(=O)c2cccs2)cc1)c1ccc([N+](=O)[O-])cc1 9.92%
COc1ccc(/C=C(\NC(=O)c2ccc(OCC(C)C)cc2)C(=O)OCc2ccco2)cc1 14.9%
O=C1C=CC(=O)N1c1ccc(N2CCCCC2)cc1 2.8%
Cc1ccnc(NC(=O)Cn2ccc([N+](=O)[O-])n2)c1 -9.6%
Cc1coc2cc3oc(=O)c(CCC(=O)O)c(C)c3cc12 -98.6%
Cc1ccc(Cl)cc1-c1ccc(/C=N/n2cnnc2)o1 4.96%
O=C1CCN(C(=O)Nc2ccccc2)N1 9.94%
CCOC(=O)Nc1ccc(S(=O)(=O)N(C)C(C)C)cc1 -5.03%
COC(=O)c1ccccc1NC(=O)C1CC(=O)N(c2ccc(OC)cc2)C1 (stereo not given) 4.97%
CC1(C)CCSC(/C=C/c2ccccc2)=N1 -19.7%
CC1=NN(c2ccccc2)C(=O)C1C(=O)c1ccc([N+](=O)[O-])cc1 (stereo not given) 2.01%
C/C(=N\NC(=S)NC(C)C)c1ccc(C(C)(C)C)cc1 6.32%
COc1cc(S(=O)(=O)N(Cc2cccs2)C2CC2)ccc1-n1cnnn1 26%
COc1ccc(OCC(=O)NNC(=O)c2cccc(C)c2)cc1 1.17%
O=C(COC(=O)c1cnccn1)Nc1cccc2ccccc12 -43.3%
O=C(OCC#CCSc1nnc(-c2ccncc2)o1)c1sc2ccccc2c1Cl 20.6%
CC(=O)c1ccc(NC(=O)C2CC(=O)Nc3nc4ccccc4n32)cc1 (stereo not given) -19.9%
C/C(=N\OCC(=O)O)c1ccc(Cl)cc1 25.9%
Cc1cc(C(=O)CCl)c(C)n1CC1COc2ccccc2O1 (stereo not given) -16.6%
O=C(Cn1cncn1)N/N=C/c1c2ccccc2cc2ccccc12 -113%
CCc1ccc(Oc2nc([N+](=O)[O-])nn2C)cc1 -6.47%
CC(=O)c1c(N)n(C)c(=O)n(C)c1=O -24.4%
CC(C)(C)c1ccc(CCC2OCC(CN3CCOCC3)O2)cc1 (stereo not given) -40.5%
Nc1ccccc1SC(C[N+](=O)[O-])c1ccccc1 (stereo not given) 2.09%
O=C(c1ccc(Cl)c([N+](=O)[O-])c1)N1CCN(c2ccccc2)CC1 14%
O=c1c2ccccc2c(-c2ccccc2)nn1Cc1ccccc1 11.2%
COC(=O)Cc1c(O)ccn(Cc2cccc(C(F)(F)F)c2)c1=O -20.3%
CCC/C=C(\CCC)C(NC(=O)Cc1ccccc1)c1ccc(C(=O)OC)cc1 (stereo not given) 3.04%
O=c1cc(-c2ccccc2)nc(N2CCCCC2)[nH]1 -13.8%
CCC(C(=O)OCC(=O)Nc1ccc(C(=O)Nc2ccc(OC)cc2)cc1)c1ccccc1 (stereo not given) 38%
O=C(OCc1ccc(Br)cc1)c1cccc(-c2nnc(-c3ccccc3)o2)c1 -6.16%
COc1cc2sc(C)nc2cc1C 2.42%
COC(=O)c1sccc1NC(=O)CC1C(=O)NCCN1C(=O)Nc1ccc(F)cc1F (stereo not given) -15.5%
CC(C)N(Cc1ccccc1)C(=S)Nc1ccc(OC(F)F)cc1 18.2%
O=C(Nc1ccc2c(c1)CCC2)c1cccc(S(=O)(=O)N2CCN(c3ccc(F)cc3)CC2)c1 -32.9%
C=CCn1c(-c2ccc(Cl)cc2)ccc(C#N)c1=O -6.13%
COc1ccccc1N1CCN(C(=O)CSc2ncnc3c2cnn3-c2ccc(C)c(C)c2)CC1 -19.6%
CC(C)c1nccn1S(=O)(=O)c1cc([N+](=O)[O-])ccc1Cl 12%
CC(Sc1nnnn1C1CCCCC1)C(=O)O (stereo not given) -11.2%
Cc1nc(-c2ccc(Cl)cc2)sc1C(=O)CBr 27.7%
CCOc1ccc(C(=O)Nc2nccs2)cc1[N+](=O)[O-] 0.78%
C/C(=N\NC(=O)CNc1cccc2ccccc12)c1ccc(Br)s1 17.6%
COc1ccc(C(=O)Nc2cccnc2)cc1C(=O)Nc1cccnc1 17.3%
COc1ccc(S(=O)(=O)N(CC(=O)N/N=C/c2ccccc2C(=O)O)c2ccccc2OC)cc1 -1.16%
Clc1ccc(-c2nnc(SCc3nc4ccccc4s3)o2)cc1 8.94%
CCCN(C(=O)CSc1nnnn1C)c1c(N)n(Cc2ccccc2)c(=O)[nH]c1=O -5.69%
O=c1cc(N2CCN(Cc3ccccc3)CC2)c(-c2ccccc2)n[nH]1 -13.6%
Cc1ccsc1/C=C1\SC(N2CCOCC2)=NC1=O 15.5%
COc1ccc(OC)c2[nH]c(=O)c(CCNC(=O)C(=O)c3c[nH]c4ccccc34)cc12 -38.9%
O=C(c1ccc2c(c1)OCO2)N1CCN(C(=O)c2ccco2)CC1 14.3%
Cc1nc2ccccc2c(C)c1C(=O)c1ccc(F)cc1 -9.43%
O=C(/C=C/c1ccc(Cl)cc1)N1CCN(c2ccccc2[N+](=O)[O-])CC1 37.4%
O=C(Nc1ccccc1Cl)O/N=C(/c1ccccc1)c1ccccn1 -15.9%
C=CCNc1nc(Nc2ccc(Cl)cc2)nc(OC)n1 -20.2%
CS(=O)(=O)c1ccc2nc(NC(=O)c3ccc(Cl)nc3)sc2c1 8.84%
CCCCC(CC)CNC(=O)CCCCn1c(=O)[nH]c2ccsc2c1=O (stereo not given) 13.6%
Cn1c(=O)cc(OCC(=O)N2CCN(c3ccccc3F)CC2)c2ccccc21 -13.2%
COc1ccc(CN2CCCCC2C)cc1OC (stereo not given) -66%
Cc1cc(C)cc(C(=O)N(CCc2ccccc2)C2=CC3CCC(C2)N3C)c1 (stereo not given) -21.9%
CC(C)Oc1ccc(Cc2n[nH]c(=S)n2Cc2ccccc2)cc1Cl 15.2%
COc1ccc(OC(C)C(=O)Nc2cccnc2)cc1 (stereo not given) -45%
N#CCCCn1c(O)c(N=NC(=O)C(O)c2ccccc2)c2ccccc21 (stereo not given) -3.6%
O=C(CSc1ccc(C(F)(F)F)cc1[N+](=O)[O-])NCCOc1ccccc1 -9.45%
NNC(=O)c1cccc(COCC(F)(F)C(F)F)c1 20.4%
COc1ccc(-c2cc(C3CCN(c4ncccc4[N+](=O)[O-])CC3)[nH]n2)cc1 10.5%
CSCc1cc(N(C)C)nc(SCc2ccc(Cl)cc2Cl)n1 8.94%
O=C(Nc1cc2c3c(c1)C1CCCC1CN3CC1CCCC21)c1ccc([N+](=O)[O-])cc1 (stereo not given) -34.8%
C=CCN(c1ccccc1C(=O)NCC(=O)OCC)S(=O)(=O)c1ccc(C)cc1 -6.73%
O=C(Cn1nnc(-c2ccccc2)n1)N/N=C/c1ccc(-c2ccc(Cl)cc2)o1 -60.4%

inhibition, active:
c1ccc(-c2cc(N3CCCCC3)c3ccccc3n2)cc1 50.5%
CSCc1cc(N2CCOCC2)nc(SCc2ccc(Cl)cc2Cl)n1 53.9%
Cc1ccc(SCC(=O)c2sc(-c3ccccc3)nc2C)cc1 66.3%
NC(N)=N/N=C/c1ccc(OCc2ccc(Cl)cc2Cl)cc1 61.9%
Cc1cc([N+](=O)[O-])c(-c2ccc(/C=N/n3cnnc3)o2)cc1Cl 58.9%
CCn1c(/C=C/Nc2ccccc2)[n+](CC)c2ccc(C(=O)OCC(F)(F)F)cc21 52%
O=C(c1ccccc1)N1CCN(c2ccc([N+](=O)[O-])c(NCc3ccco3)c2)CC1 54.3%
Cc1cc(C)c2nc(-c3cccnc3)cc(C(=O)Nc3ccc(S(=O)(=O)Nc4onc(C)c4C)cc3)c2c1 55.4%
Cc1ccc(NC2=C(Cl)C(=O)OC2OC(=O)c2ccccc2C)cc1 (stereo not given) 66.5%
O=C(COC(=O)CCCSc1nc2ccccc2[nH]1)Nc1ccc(Oc2ccccc2)cc1 51.3%
CCC(=O)Nc1ccc(C(=O)N2CCN(C(=O)c3ccco3)CC2)cc1 50.8%
O=c1cc(N2CCCCC2)c(-c2ccccc2)nn1Cc1cccc(F)c1 55.9%
Fc1c(F)c(C(F)(F)F)c(F)c(F)c1N1CCN(c2ccc3nnc(C(F)(F)F)n3n2)CC1 58.9%
CCOc1cc(/C=C(/C#N)c2ccc(Cl)cc2)cc(Cl)c1OCC(=O)O 50.5%
